Experimental data as given in PubChem BioAssay (Tox21).
Records with an inconclusive call do not appear. Active and inactive are the calls of the source. Unless noted, calls follow the shape of the dose curve; as a rule, active = well fitted curve in the direction sought with a large enough effect in the repeat runs; inconclusive = weak or mixed curves; inactive = no such curve, though single readings can be large; an effect the other way counts as inactive or inconclusive.

Assays:
[1] = molecular target: Retinoic acid receptor RXR-alpha (Homo sapiens) (UniProt P19793); assay: qHTS assay to identify small molecule agonists of the RXR signaling pathway (AID 1159527; calls by dose curve; also: nearly all actives have a fitted effect of over 35% in size)
Chain of Retinoic acid receptor RXR-alpha (Homo sapiens) (P19793 whole entry, looked up): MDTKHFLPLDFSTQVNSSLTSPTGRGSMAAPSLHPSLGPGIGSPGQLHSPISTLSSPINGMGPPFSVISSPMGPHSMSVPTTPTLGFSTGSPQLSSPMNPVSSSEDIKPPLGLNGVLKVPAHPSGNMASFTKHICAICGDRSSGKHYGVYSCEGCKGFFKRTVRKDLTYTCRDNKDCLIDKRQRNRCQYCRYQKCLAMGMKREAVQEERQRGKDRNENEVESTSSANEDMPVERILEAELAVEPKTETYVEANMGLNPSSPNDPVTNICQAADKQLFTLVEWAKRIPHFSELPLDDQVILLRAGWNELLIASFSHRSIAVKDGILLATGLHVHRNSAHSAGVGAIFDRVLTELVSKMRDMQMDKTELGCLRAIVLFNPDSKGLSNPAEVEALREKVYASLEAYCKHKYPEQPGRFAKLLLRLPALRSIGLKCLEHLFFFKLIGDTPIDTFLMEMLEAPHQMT
Procedure, shortened: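 Reporter activation is measured as beta-lactamase activity via FRET substrate cleavage (emission 460/530 nm) in HEK 293T cells expressing an RXR-alpha-driven bla construct, following 16 hr compound exposure at 37 C.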

[2] = qHTS assay to identify small molecule agonists of the RXR signaling pathway - cell viability counter screen (AID 1159529); also: nearly all actives have a fitted effect of over 50% in size
Procedure, shortened: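 Tox21 10K compounds were tested for cytotoxicity against GeneBLAzer RXR-alpha HEK 293T cells grown in 2% charcoal-stripped FBS. Exposure lasted 16 hr at 37 C, 5% CO2; viability read by CellTiter-Glo luminescence.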

[3] = qHTS assay to identify small molecule antagonists of the retinoid acid receptor (RAR) signaling pathway - cell viability counter screen (AID 1159551); also: nearly all actives have a fitted effect of over 35% in size
Procedure, shortened: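 C3RL4 RARE-luciferase cells, 1,000/well, incubated overnight, then dosed with compound plus 1 uM retinol (final). After 6 hr at 37 C, viability read by CellTiter-Glo ATP luminescence following 30 min at room temperature.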

[4] = qHTS assay to identify small molecule antagonists of the retinoic acid receptor (RAR) signaling pathway (AID 1159552; also: nearly all actives have a fitted effect of over 50% in size)
Procedure, shortened: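 Overnight-plated C3RL4 reporter cells get compound, then retinol to 1 uM final; plates sit 6 hr at 37 C, 5% CO2. A luciferase reagent is added and light output recorded after 30 min at room temperature.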

[5] = qHTS assay to identify small molecule agonists of the retinoic acid receptor (RAR) signaling pathway (AID 1159553); conditions: C3RL4 RARE luciferase reporter, agonist, 6 h; activation: at 73.3 µM (top of the series)
Procedure, shortened: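 C3RL4 RARE-luciferase cells were seeded at 1,000/well and grown overnight at 37 C, then exposed to compounds for 6 hr at 37 C, 5% CO2. Luciferase reagent was added and luminescence was read after 30 min at room temperature.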

[6] = qHTS assay to identify small molecule antagonists of the constitutive androstane receptor (CAR) signaling pathway - cell viability counter screen (AID 1224837); also: nearly all actives have a fitted effect of over 45% in size
Procedure, shortened: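 HepG2 cells stably carrying hCAR and CYP2B6-2.2kb reporter, stimulated with 50 nM CITCO and compounds at 15 concentrations for 23 h at 37 C. Viability measured by CellTiter-Fluor fluorescence.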

[7] = qHTS assay to identify small molecule antagonists of the estrogen related receptor signaling pathway with the pleiotropic PPARgamma coactivator (PGC) from Tox21 10K library - cell viability counter screen (AID 1224840; active = well fitted cell-killing curve with a large enough effect in the repeat runs, not every such curve was filed as active; also: nearly all actives have a fitted effect of over 40% in size)
Procedure, shortened: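 PGC/ERR cells (2,000/well) plated 6 h, then compound-treated for 17.5 h at 37 C. Viability measured by CellTiter-Fluor fluorescence after 30 min at 37 C, multiplexed with the pathway assay.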

[8] = qHTS assay to identify small molecule agonists of the hypoxia (HIF-1) signaling pathway - cell viability counter screen (AID 1224844; calls by dose curve; also: nearly all actives have a fitted effect of over 50% in size)
Procedure, shortened: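 HRE-bla ME-180 cells, 2,000/well in 0.5% dialyzed FBS medium, treated 17 h at 37C with compounds. Viability read in the same wells as the bla reporter, by CellTiter-Glo luminescence after 30 min at room temperature.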

[9] = qHTS assay to identify small molecule agonists of H2AX (AID 1224845; active = well fitted activation curve with a large enough effect in the signal ratio in the repeat runs, not every such curve was filed as active; the % refers to the signal ratio)
Procedure, shortened: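 Wild-type CHO-K1 cells plated overnight, then exposed 3 hr at 37C to compounds at 15 concentrations (0.76% DMSO). Lysed, then HTRF anti-pH2AX(S139)-cryptate/anti-H2AX-d2 detection after 24 hr at room temperature; emissions 665 and 620 nm.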

[10] = qHTS assay to identify small molecule agonists of the hypoxia (HIF-1) signaling pathway (AID 1224846; active = well fitted activation curve with a large enough effect in the signal ratio in the repeat runs, not every such curve was filed as active; the % refers to the signal ratio)
Procedure, shortened: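 HRE-bla ME-180 beta-lactamase reporter cells in medium with 0.5% dialyzed FBS, pre-incubated 5 h then exposed to compounds 17 h at 37C, 5% CO2; reporter induction read with CCF4-AM FRET substrate.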

[11] = qHTS assay to identify small molecule agonists of H2AX - cell viability counter screen (AID 1224847; calls by dose curve; also: top concentration of the series differs between compounds; nearly all actives have a fitted effect of over 30% in size)
Procedure, shortened: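 Viability of CHO-K1 (wild type) cells after 3 hr compound exposure was measured by CellTiter-Glo luminescence.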

[12] = qHTS assay to identify small molecule antagonists of the estrogen related receptor (ERR) signaling pathway from Tox21 library - cell viability counter screen (AID 1224834); also: nearly all actives have a fitted effect of over 30% in size
Procedure, shortened: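 ERR reporter cells, 2,000 per well, rested 6 h, then exposed to compound in DMSO for 17.5 hours at 37 C. Viability read as fluorescence after 30 min with CellTiter-Fluor.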

[13] = molecular target: Luciferin 4-monooxygenase (Photinus pyralis) (UniProt P08659); assay: qHTS assay to identify small molecule inhibitors of firefly luciferase (AID 1224835); also: nearly all actives have a fitted effect of over 25% in size
Chain of Luciferin 4-monooxygenase (Photinus pyralis) (P08659 whole entry, looked up): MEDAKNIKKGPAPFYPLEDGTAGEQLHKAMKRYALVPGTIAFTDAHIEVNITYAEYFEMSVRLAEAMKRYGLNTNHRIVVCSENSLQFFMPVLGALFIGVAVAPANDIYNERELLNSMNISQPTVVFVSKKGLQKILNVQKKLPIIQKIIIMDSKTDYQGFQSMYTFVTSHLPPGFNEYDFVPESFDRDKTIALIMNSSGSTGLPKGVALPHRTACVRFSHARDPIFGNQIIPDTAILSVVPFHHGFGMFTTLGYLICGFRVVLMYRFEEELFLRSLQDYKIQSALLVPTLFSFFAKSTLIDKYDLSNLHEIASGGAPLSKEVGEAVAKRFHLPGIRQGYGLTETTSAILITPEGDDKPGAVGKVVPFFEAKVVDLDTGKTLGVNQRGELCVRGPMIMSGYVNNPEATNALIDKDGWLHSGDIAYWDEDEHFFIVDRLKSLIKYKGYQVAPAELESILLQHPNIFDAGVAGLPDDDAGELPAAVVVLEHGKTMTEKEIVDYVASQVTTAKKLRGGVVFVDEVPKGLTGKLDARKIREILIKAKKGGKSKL
Procedure, shortened: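 Quantitative HTS format; KM concentrations of both substrates. Purified P. pyralis FLuc activity quantified from luminescence images.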

[14] = qHTS assay to identify small molecule antagonists of the estrogen related receptor signaling pathway with the pleiotropic PPARgamma coactivator (PGC) from Tox21 10K library (AID 1224841; call rule not given here; also: actives are mostly falling curves and most rising ones were filed inactive; nearly all actives have a fitted effect of over 50% in size)
Procedure, shortened: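 PGC/ERR cell line, 2,000 cells/well, pre-incubated 6 hours at 37 C, then exposed to compounds for 18 hours at 37 C; luciferase read with One-Glo luminescence after 30 min at room temperature.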

[15] = qHTS assay to identify small molecule agonists of the estrogen related receptor signaling pathway with the pleiotropic PPARgamma coactivator (PGC) from Tox21 10K library (AID 1224842); also: nearly all actives have a fitted effect of over 15% in size
Procedure, shortened: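 PGC/ERR reporter cells (NTP line) were seeded 2,000 per well, rested 6 h at 37 C/5% CO2, then pin-dosed with compounds in DMSO for 18 h at 37 C; luciferase read by One-Glo luminescence after 30 min at room temperature.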

[16] = molecular target: Thyrotropin receptor (Homo sapiens) (UniProt P16473); assay: qHTS assay to identify small molecule agonists of the thyroid stimulating hormone receptor (TSHR) signaling pathway (AID 1224843; calls by dose curve; also: nearly all actives have a fitted effect of over 45% in size)
Chain of Thyrotropin receptor (Homo sapiens) (P16473 whole entry, looked up): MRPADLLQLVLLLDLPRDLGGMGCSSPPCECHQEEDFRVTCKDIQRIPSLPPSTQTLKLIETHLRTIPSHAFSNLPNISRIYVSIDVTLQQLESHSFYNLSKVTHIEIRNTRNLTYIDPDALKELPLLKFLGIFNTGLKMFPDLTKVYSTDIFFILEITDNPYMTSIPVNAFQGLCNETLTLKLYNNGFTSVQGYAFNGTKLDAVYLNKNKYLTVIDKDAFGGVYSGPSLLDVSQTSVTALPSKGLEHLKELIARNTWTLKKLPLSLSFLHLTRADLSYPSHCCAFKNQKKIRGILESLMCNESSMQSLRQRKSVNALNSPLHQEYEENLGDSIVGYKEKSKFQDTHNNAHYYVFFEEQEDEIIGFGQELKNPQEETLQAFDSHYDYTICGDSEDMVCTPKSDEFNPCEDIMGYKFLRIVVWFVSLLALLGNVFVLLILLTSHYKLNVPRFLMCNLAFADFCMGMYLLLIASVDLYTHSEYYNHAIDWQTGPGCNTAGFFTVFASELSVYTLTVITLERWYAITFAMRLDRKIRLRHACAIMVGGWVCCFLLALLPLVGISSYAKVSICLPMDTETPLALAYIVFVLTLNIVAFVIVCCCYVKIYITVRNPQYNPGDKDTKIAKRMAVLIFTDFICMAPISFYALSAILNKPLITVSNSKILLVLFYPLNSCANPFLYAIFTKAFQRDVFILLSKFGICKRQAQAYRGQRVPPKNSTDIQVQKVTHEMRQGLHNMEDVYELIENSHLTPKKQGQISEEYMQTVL
Procedure, shortened: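 TSHR-expressing HEK293 cells (800 per well) were exposed to compounds for 30 min at room temperature. cAMP was then detected by HTRF competition with cAMP-d2 and anti-cAMP cryptate, read after 1 h at room temperature. Fifteen concentrations, triplicate.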

[17] = qHTS assay to identify small molecule antagonists of the estrogen related receptor (ERR) signaling pathway from Tox21 library (AID 1224848); also: nearly all actives have a fitted effect of over 50% in size
Procedure, shortened: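 Cells: ERR line, 2,000/well; 6 h preincubation 37 C/5% CO2. Cpd in DMSO via pin tool; 18 h, 37 C. ONE-Glo, 30 min RT, luminescence.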

[18] = qHTS assay to identify small molecule agonists of the constitutive androstane receptor (CAR) signaling pathway - cell viability counter screen (AID 1224836); also: nearly all actives have a fitted effect of over 45% in size
Procedure, shortened: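 Fluorescence from CellTiter-Fluor indicates live cells after 23 h exposure. The human hepatoma line expresses hCAR and a CYP2B6-2.2kb reporter. Incubation medium contains 0.75 uM PK11195 (final).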

[19] = molecular target: Nuclear receptor subfamily 1 group I member 3 (Homo sapiens) (UniProt Q14994); assay: qHTS assay to identify small molecule agonists of the constitutive androstane receptor (CAR) signaling pathway (AID 1224839); also: nearly all actives have a fitted effect of over 15% in size
Chain of Nuclear receptor subfamily 1 group I member 3 (Homo sapiens) (Q14994 whole entry, looked up): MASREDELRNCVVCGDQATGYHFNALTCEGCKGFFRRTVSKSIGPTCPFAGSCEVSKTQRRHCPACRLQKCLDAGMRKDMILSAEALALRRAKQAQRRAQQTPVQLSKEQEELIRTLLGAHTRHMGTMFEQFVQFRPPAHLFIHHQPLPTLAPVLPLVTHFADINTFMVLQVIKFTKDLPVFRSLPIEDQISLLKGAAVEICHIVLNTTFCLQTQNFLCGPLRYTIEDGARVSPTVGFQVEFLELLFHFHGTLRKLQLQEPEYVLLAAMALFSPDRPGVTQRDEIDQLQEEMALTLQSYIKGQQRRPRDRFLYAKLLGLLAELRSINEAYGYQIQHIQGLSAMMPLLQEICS
Procedure, shortened: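 Stable hCAR/CYP2B6-2.2kb HepG2 line in DMEM with 10% FBS; compounds (15 concentrations) and 0.75 uM PK11195 final, 24 h at 37 C/5% CO2, then ONE-Glo luminescence after 30 min.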

[20] = molecular target: Nuclear receptor subfamily 1 group I member 3 (Homo sapiens) (UniProt Q14994); assay: qHTS assay to identify small molecule antagonists of the constitutive androstane receptor (CAR) signaling pathway (AID 1224838); also: nearly all actives have a fitted effect of over 40% in size
Procedure, shortened: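 HepG2 cells stably carrying hCAR and a CYP2B6-2.2kb luciferase reporter, seeded 4 hrs before compound (15 concentrations). Stimulated with 50 nM CITCO for 24 hr at 37 C. ONE-Glo luminescence read after 30 min at room temperature.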

Measured: Potency

CC(C)COC(=O)CCCCC(=O)OCC(C)C
inactive: [1] | [2] | [3] | [4] | [5] | [6] | [7] | [8] | [9] | [10] | [11]

O=C(Oc1ccccc1C(=O)O)c1ccccc1O
not listed: [3] | [8] | [18] | [19] | [20]
inactive: all other assays above

CC(C)(CO)[C@@H](O)C(=O)NCCCO
not listed: [3] | [10] | [20]
inactive: all other assays above

COC(OC)C(C)c1ccccc1 (centres undefined)
not listed: [3] | [8] | [14] | [15] | [17] | [19] | [20]
inactive: all other assays above

CCOC(=O)CC#N
inactive: [1] | [2] | [4] | [5] | [18] | [6] | [7] | [16] | [9] | [10] | [11]

Cc1c(C(C)C)c(=O)n(-c2ccccc2)n1C
not listed: [3] | [9] | [14] | [16] | [19]
inactive: all other assays above

OCCCCCCCl
not listed: [3] | [14] | [15] | [17] | [19] | [20]
inactive: all other assays above

C=C(C)[C@@H]1CC[C@@H](C)C[C@@H]1O
not listed: [4] | [5] | [14] | [15] | [17] | [19] | [20]
inactive: all other assays above

Cn1c(=O)c2c(ncn2CC2OCCO2)n(C)c1=O
not listed: [3] | [9] | [16] | [18] | [19]
inactive: all other assays above
